The record followed here is PubChem BioAssay (EPA / NIEHS).

Each structure is given as a SMILES string. A structure can be active in one record and inactive in another. Activity calls are given as the source filed them. The calls were made as follows: active = hit-call score of the fitted dose curve at least 0.9, where 1 is the maximum; inactive = score below 0.9.

The experiment can be described thus: ATG_PBREM_CIS: Attagene CIS-FACTORIAL HepG2 Assay for human Phenobarbital-responsive Enhancer Module (PBREM) (AID 2282955). The settings on record: HepG2 PBREM cis-reporter, Attagene multiplexed transcription; actives raise or lower the signal. The protocol:
ATG_CIS is a cell-based, multiplexed-readout assay that uses HepG2, a human liver cell line, with measurements taken at 24 hours after chemical dosing in a 24-well plate.ATG_PBREM_CIS is one of 52 assay component(s) measured or calculated from the ATG_CIS assay. It is designed to make measurements of mRNA induction, a form of inducible reporter, as detected with fluorescence intensity signals by Reverse transcription polymerase chain reaction (RT-PCR) and Capillary electrophoresis technology.Data from the assay component ATG_PBREM_CIS was analyzed into 1 assay endpoint. This assay endpoint, ATG_PBREM_CIS, was analyzed with bidirectional fitting relative to DMSO as the negative control and baseline of activity. Using a type of inducible reporter, measures of mRNA for gain or loss-of-signal activity can be used to understand the reporter gene at the transcription factor-level as they relate to the gene NR1I3. Furthermore, this assay endpoint can be referred to as a primary readout, because this assay has produced multiple assay endpoints where this one serves a reporter gene function. To generalize the intended target to other relatable targets, this assay endpoint is annotated to the nuclear receptor intended target family, where the subfamily is non-steroidal.
Human liver HepG2 cells are transiently transfected with multiple reporter transcription units (MRTUs) in 6-well plates using FuGene 6 reagent (Roche; 3 ml FuGene/1 mg DNA). The MRTU constructs are regulated by a cis-regulating element (promoter). […] A major difference between the CIS and TRANS system is that in CIS activities of endogenous TFs are measured, whereas the TRANS assay evaluates changes in activities of exogenous, chimeric NR-Gal4 proteins. […] At the end of 24 hour incubation, total RNA was isolated using TriZol reagent (Invitrogen). The isolated RNA is then reverse-transcribed using oligo(dT) primer and Mo-MLV reverse transcriptase (Invitrogen) with DNAse I (Ambion) treatment for 30 min. The one-tenth of the produced cDNA was amplified by PCR using Taq DNA polymerase (Invitrogen) and two reporter sequence-specific primers. The PCR products were fluorescently labeled by primer extension with 6-arboxyfluorescein (6-FAM) 5'-labeled reporter sequence-specific primer (2 min at 95 C, 20 s at 68 C and 10 min at 72 C) and these products were digested with 5U of HpaI (New England Biolabs) for 2h at 37 C. The fragments were purified using Qiaquick PCR columns (Qiagen), analyzed on an ABI 3130xL genetic analyzer (Applied Biosystems) with peak positions identified by using a set of X-rhodamine (ROX)-labeled MapMarker1000 molecular weight standards (BioVentures). The raw capillary electrophoresis data was processed using Attagraph software (Attagene).
Regarding `CCOc1ccc(N)cc1`, the outcome was inactive.

As to `CN(C)c1ccc(N=O)cc1`, the outcome was inactive.

As usually defined, the AC50 is the concentration giving half of the maximal activity seen. For the compound `CC1(C)[C@H](C(=O)O[C@H](C#N)c2cccc(Oc3ccccc3)c2)[C@@H]1/C=C(\Cl)C(F)(F)F`, the AC50 is 1.16 µM (active) and the result was inactive.

Regarding `O=C(Cl)OCCOCCOC(=O)Cl`, the result was inactive.

In the case of `Cc1cc(C(F)(C(F)(F)F)C(F)(F)F)ccc1NC(=O)c1cccc(I)c1C(=O)NC(C)(C)CS(C)(=O)=O`, the result was inactive.

Consider `O=C(NC(=O)c1c(F)cccc1F)Nc1cc(Cl)c(F)c(Cl)c1F`, for which the result was inactive.

For `COC(=O)Nc1cccc(OC(=O)Nc2cccc(C)c2)c1`, the outcome was inactive.

For the compound `OCCCCO`, the result was inactive.

For the compound `COC(=O)c1cc(Oc2ccc(Cl)cc2Cl)ccc1[N+](=O)[O-]`, the AC50 is 11.8 µM (active).

`Cc1cc(Cl)ccc1N`: the outcome was inactive.

`CC(C)N(C(=O)CCl)c1ccccc1`: the outcome was inactive.

For the compound `O=[N+]([O-])c1ccc(Cl)c([N+](=O)[O-])c1`, the result was inactive.

As to `CCCCOC(=O)COC(=O)c1ccccc1C(=O)OCCCC`, the outcome was inactive.

`CC(C)(C)c1cc([N+](=O)[O-])cc(C(C)(C)C)c1O`: the AC50 is 2.52 µM (active).

Take `C=CCOC(F)(C(F)(F)F)C(F)(F)F`: the outcome was inactive.

On to `C[C@@H]1O[C@@H](O[C@H]2C[C@@H](O)[C@]3(CO)[C@H]4[C@H](O)C[C@]5(C)[C@@H](C6=CC(=O)OC6)CC[C@]5(O)[C@@H]4CC[C@]3(O)C2)[C@H](O)[C@H](O)[C@H]1O`, for which the outcome was inactive.

In the case of `Nc1nc(N)nc(Cl)n1`, the outcome was inactive.

For `C#CCOC(=O)/C=C(C)/C=C/CC(C)CCCC(C)C` (stereo not given), the outcome was inactive.

In the case of `Nc1ccc(N)cc1`, the outcome was inactive.

Turning to `O=c1oc2ccccc2c(O)c1C(CC(O)c1ccc(-c2ccc(Br)cc2)cc1)c1ccccc1` (stereo not given), the AC50 was 31.7 µM (active) and the outcome was inactive.

Consider `Cc1cc(C(C)(C)c2ccc(O)c(C)c2)ccc1O`, for which the AC50 was 18.1 µM (active).

In the case of `Cc1ccccc1OP(=O)(Oc1ccccc1)Oc1ccccc1`, the outcome was inactive.

As to `O=C=Nc1ccc(Cl)cc1`, the result was inactive.

As to `Nc1ccc(Br)cc1`, the outcome was inactive.

Consider `C=CC(=O)[O][Sn]([CH2]CCC)([CH2]CCC)[CH2]CCC`, for which the AC50 was 0.321 µM (active).

With `CC(C)(C1CCC(O)CC1)C1CCC(O)CC1` (stereo not given), the outcome was inactive.

Turning to `NC(=O)c1ccc(N)nc1`, the result was inactive.

On to `CCOc1cc(C=O)ccc1O`, for which the result was inactive.

For `Fc1cccc(Cl)c1CCl`, the result was inactive.

For the compound `CC(C)CC(C)(c1ccc(O)cc1)c1ccc(O)cc1`, the result was inactive.

Regarding `C=CCCl`, the result was inactive.

Regarding `C=CCN=C=S`, the result was inactive.

With `CN(C1CCCCC1)C1CCCCC1`, the outcome was inactive.

For `ClCc1ccccc1Cl`, the result was inactive.

With `Nc1ccc(-c2ccccc2)cc1`, the outcome was inactive.

Consider `CCC(C)(C#N)N=NC(C)(C#N)CC` (stereo not given), for which the outcome was inactive.

Regarding `OC(Cc1ccccc1Cl)(Cn1cncn1)C1(Cl)CC1` (stereo not given), the AC50 is 19.8 µM (active).

In the case of `Brc1ccc(Oc2c(Br)cc(Br)cc2Br)c(Br)c1`, the outcome was inactive.
